Data reported in the supplement of paper PMC6555819.

Key:
Test in all cases: PBM binding z-score (relative to random genomic background probes); higher = stronger binding; sequences stand for … in GC…GCGATTGACAGCGTAGAATGAAGG
[1] = system: FXR:RXRa (NR concentration 270 nM, RXRa partner concentration 90 nM)
Method in brief: (§1)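 On custom Agilent 4×180K arrays, double-stranded probes with 34-nt variable regions carried direct-repeat seeds, single-nucleotide variants, half-site ablations or random human genomic background. Ligand-free nuclear receptor dimers were applied for 1 h, and binding was read with antibodies against each partner (one per run). Binding z-scores come from regression-normalized fluorescence, with the random background probes as reference.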

[2] = system: LXRa:RXRa (NR concentration 270 nM, RXRa partner concentration 90 nM)
Method in brief: as §1

[3] = system: LXRa homodimer (NR concentration 270 nM)
Method in brief: as §1

[4] = system: LXRb:RXRa (NR concentration 270 nM, RXRa partner concentration 90 nM)
Method in brief: as §1

[5] = system: LXRb homodimer (NR concentration 270 nM)
Method in brief: as §1

[6] = system: PPARa:RXRa (NR concentration 270 nM, RXRa partner concentration 90 nM)
Method in brief: as §1

[7] = system: PPARg:RXRa (NR concentration 180 nM, RXRa partner concentration 90 nM)
Method in brief: as §1

[8] = system: PPARg:RXRa 270nM:90nM, anti-RXR (NR concentration 270 nM, RXRa partner concentration 90 nM)
Method in brief: as §1

[9] = system: PPARg:RXRa 30nM:10nM, anti-RXR (NR concentration 30 nM, RXRa partner concentration 10 nM)
Method in brief: as §1

[10] = system: PPARg:RXRa 90nM:30nM, anti-RXR (NR concentration 90 nM, RXRa partner concentration 30 nM)
Method in brief: as §1

[11] = system: PPARg:RXRa DBDmut IVT, anti-RXR (DBD mutation: RXRa K156A/R161A, NR concentration 270 nM, RXRa partner concentration 90 nM)
Method in brief: as §1

[12] = system: PPARg:RXRa IVT, anti-PPARg (NR concentration 270 nM, RXRa partner concentration 90 nM)
Method in brief: as §1

[13] = system: PPARg DBDmut:RXRa IVT, anti-PPARg (DBD mutation: PPARg1 K132A/R137A, NR concentration 270 nM, RXRa partner concentration 90 nM)
Method in brief: as §1

[14] = system: PPARg DBDmut IVT, anti-PPARg (DBD mutation: PPARg1 K132A/R137A, NR concentration 270 nM)
Method in brief: as §1

[15] = system: PPARg homodimer (NR concentration 180 nM)
Method in brief: as §1

[16] = system: PXR:RXRa (NR concentration 270 nM, RXRa partner concentration 90 nM)
Method in brief: as §1

[17] = system: PXR homodimer (NR concentration 270 nM)
Method in brief: as §1

[18] = system: RARa:RXR (NR concentration 270 nM, RXRa partner concentration 90 nM)
Method in brief: as §1

[19] = system: RARa homodimer (NR concentration 270 nM)
Method in brief: as §1

[20] = system: RARb:RXRa (NR concentration 270 nM, RXRa partner concentration 90 nM)
Method in brief: as §1

| Sequence | PBM binding z-score [1] | PBM binding z-score [2] | PBM binding z-score [3] | PBM binding z-score [4] | PBM binding z-score [5] | PBM binding z-score [6] | PBM binding z-score [7] | PBM binding z-score [8] | PBM binding z-score [9] | PBM binding z-score [10] | PBM binding z-score [11] | PBM binding z-score [12] | PBM binding z-score [13] | PBM binding z-score [14] | PBM binding z-score [15] | PBM binding z-score [16] | PBM binding z-score [17] | PBM binding z-score [18] | PBM binding z-score [19] | PBM binding z-score [20] |
| --- | --- | --- | --- | --- | --- | --- | --- | --- | --- | --- | --- | --- | --- | --- | --- | --- | --- | --- | --- | --- |
| TATCCTAGGTCATTCAGGGGCCAGTATAGAAAGC | 5.25 | 5.67 | 4.76 | 3.96 | 4.11 | 4.18 | 3.29 | 3.8 | 1.64 | 3.05 | 4.17 | 4.85 | 1.68 | 2.21 | 3.21 | 3.08 | 0.861 | 3.84 | 1.26 | 4.08 |
| CCTAGTTGGCCAGGAGGTCACACACCGGATATGA | 4.04 | 3.22 | 1.73 | 3.53 | 0.178 | 4.15 | 2.42 | 2.91 | 0.806 | 2.2 | 0.473 | 2.22 | 0.522 | -0.0399 | 2.61 | 4.27 | 1.23 | 4.66 | 1.39 | 3.41 |
| ACTATTAGTTGAATTAGGGCAACCGATACGACGC | 0.466 | -0.0406 | 0.224 | -0.00259 | 0.376 | 1.19 | 1.47 | 1.12 | 0.71 | 1.04 | 2.66 | 3.69 | 1.92 | 1.76 | 1.34 | -0.0416 | 0.205 | 0.264 | 1.47 | 0.87 |
| CCTTACGGGTCAAGAGGTTATAGCACGACGAGCG | 6.14 | 4.17 | 0.128 | 3.63 | -0.435 | 5.58 | 5.44 | 5.64 | 2.4 | 4.29 | 2.73 | 3.77 | 0.866 | 0.102 | 2.77 | 3.63 | 0.116 | 5.26 | 0.579 | 4.3 |
| ACTTACGGGTCAACGAGGTTATAGCTCGCGTATA | 7.28 | 5.05 | 0.77 | 4.4 | 0.524 | 5.72 | 5.51 | 5.57 | 2.36 | 4.17 | 3.43 | 4.16 | 1.04 | 0.353 | 3.06 | 5.45 | 2.82 | 5.16 | 0.0894 | 4.36 |
| CGTCCAAGGTCAAGATCAGTGAAAGAGACTCGAA | 6.95 | 4.97 | 0.248 | 3.85 | 0.6 | 5.63 | 4.78 | 5.2 | 1.46 | 3.58 | 3.03 | 3.31 | 0.858 | 0.353 | 2.49 | 3.3 | 0.349 | 3.99 | 1.69 | 5.14 |
| GCTGGTTGGTCAGTAAAAGGTCACACACCGGTCG | 3.32 | 4.46 | 4.47 | 4.09 | 1.04 | 4.38 | 2.91 | 4.89 | 2.71 | 4.59 | 0.091 | 2.51 | 0.438 | 0.205 | 3.78 | 5.07 | 1.42 | 6.03 | 2.87 | 4.3 |
| TCTTGTAGATCAACAGGAGGGTAAGAAAGATCGA | 0.289 | 0.24 | -0.818 | 0.0772 | -0.238 | 0.374 | -0.102 | 1.06 | 2.25 | 1.7 | 1.73 | 0.871 | 0.452 | 0.0976 | -0.361 | 0.00133 | -0.381 | -0.112 | 0.0256 | 0.107 |
| CCGACTGGGGCAGAAAGGTTCCCATACCATCCGG | -0.722 | -0.705 | -0.526 | -0.996 | -1.27 | -0.271 | 0.412 | 0.198 | -0.842 | -0.499 | 1.45 | 0.893 | -0.887 | -1.78 | -0.509 | -0.725 | -0.638 | -0.53 | -0.395 | 0.328 |
| ACTAGCAGGCCAAGGATCACTCAAGATTAGTCCG | -0.313 | -0.212 | -0.373 | -0.592 | -0.598 | 0.628 | 2.12 | 3.37 | 1.33 | 2.55 | 0.88 | 0.675 | -0.388 | -0.36 | 0.0853 | -0.479 | -0.469 | -0.293 | 0.362 | 0.296 |
| TCGAGTAGGTTAGTCGAGGCATTCAGCCAACATA | 0.165 | -0.288 | -0.432 | -0.531 | -1.3 | 0.172 | -0.115 | 0.522 | 0.735 | 0.72 | 1.97 | 1.28 | -0.938 | -0.136 | 0.168 | -0.24 | -0.481 | 0.0963 | -0.326 | -0.133 |
| TCATATAGGTAAAAGTGAAAGTCGAACGATATGA | 0.173 | 0.399 | -0.314 | -0.0823 | 0.0543 | 1.84 | 3.25 | 4.43 | 4.62 | 4.68 | 3.02 | 2.69 | 1.14 | 1.16 | 0.424 | 0.212 | 0.0345 | 0.234 | 0.539 | 0.22 |
| CTACCAAGGGGAACAAGGTCGTTGATTACTATTC | 0.208 | 0.398 | 0.166 | 1.28 | -0.298 | 1.24 | 0.284 | 0.325 | 0.0626 | 0.258 | 0.796 | 0.857 | -0.93 | 0.266 | 0.795 | 1.46 | 1.29 | 1.16 | -0.123 | 0.601 |
| TCTGCTAGGTCAGTTGGTCAACTAACGAGCTGCC | 0.974 | 0.627 | -0.58 | 0.38 | 0.371 | 1.63 | 1.12 | 2.14 | 1.02 | 1.81 | 2.83 | 3.32 | 0.661 | 0.786 | -0.104 | 0.269 | -0.861 | 0.622 | -0.954 | 3.27 |
| TCTTGTAGATCAGCAGGGTAAGAAAGCTGGCCAA | -0.168 | -0.124 | -0.627 | -0.0454 | -0.559 | 0.26 | -0.512 | 1.17 | 2.55 | 1.82 | 1.81 | 0.207 | -0.22 | -0.694 | -0.287 | 0.0405 | -0.245 | 0.188 | -0.0241 | -0.199 |
